Laboratory results reported in PubChem BioAssay (EPA / NIEHS).
Activity calls are given as the source filed them. The calls were made as follows: active = hit-call score of the fitted dose curve at least 0.9, where 1 is the maximum; inactive = score below 0.9.

Assay: Tanguay_ZF_120hpf_AXIS: Oregon State University Tanguay Lab 120 Hour Post-fertilization zebrafish Assay for Axial Malformation (AID 2284398)
Protocol: Tanguay_ZF_120hpf is a whole embryo, multiplexed endpoint assay using zebrafish larvae exposed for 120 hours post fertilization on a 96-well plate.Tanguay_ZF_120hpf_AXIS is one of one assay component(s) measured or calculated from the Tanguay_ZF_120hpf assay. It is designed to make measurements of zebrafish development as detected with brightfield microscopy of developing zebrafish embryos.Data from the assay component Tanguay_ZF_120hpf_AXIS was analyzed into 1 assay endpoints. This assay endpoint, Tanguay_ZF_120hpf_AXIS, was analyzed in the positive analysis fitting direction relative to DMSO as the negative control and baseline of activity. Using a type of morphology reporter, gain-of-signal activity can be used to understand changes in developmentals as they relate to the whole embryo. To generalize the intended target to other relatable targets, this assay endpoint is annotated to the zebrafish development intended target family, where the subfamily is body axis morphogenesis.
Zebrafish husbandry: Tropical 5D wild-type adult zebrafish were housed in at an approximate density of 1000 per 100 gallon tank at the Sinnhuber Aquatic Research Laboratory, Oregon State University, Corvallis, OR. Each tank was kept at standard laboratory conditions of 28C on a 14-h light/10-h dark photoperiod in fish water consisting of reverse osmosis water supplemented with a commercially available salt (Instant Ocean). Spawning funnels were placed into the tanks the night prior, and embryos were collected and staged. To increase bioavailability, the chorion was enzymatically removed using pronase (63.6mg/ml, >/= 3.5U/mg, Sigma-Aldrich: P5147) at 4 hours post fertilization (hpf) using a custom automated dechorionator.Chemical exposures: Six hpf dechorionated embryos were placed 1 embryo per well in a 96-well plate prefilled with 90 ul of EM using automated embryo placement systems (AEPS). Ten microliters of each row of dilution plate 2 was added to 2 exposure plates. The final DMSO concentration used was 0.64% (vol/vol). Thirty-two embryos were also exposed to 5uM trimethyltin chloride (positive control). Plates were sealed to prevent evaporation and foil covered to reduce light exposure and kept in a 28C incubator. Embryos were statically exposed until 120 hpf. At 24 hpf, embryos were assessed for photomotor response using a custom photomotor response analysis tool (PRAT) and for developmental toxicity endpoints (MO24: mortality at 24 hpf, DP: developmental progression, SM: spontaneous movement, and NC: notochord distortion). At 120 hpf, locomotor activity was measured using Viewpoint Zebralab and assessed for 13 endpoints. Zebrafish acquisition and analysis program (ZAAP), a custom program designed to inventory, acquire, and manage zebrafish data, was used to collect developmental endpoints as either present or absent (i.e., binary responses were recorded). If mortality occurred for an embryo (at either 24 or 120 hpf), the non-mortality endpoints were not measured.

| SMILES | outcome | AC50 |
| --- | --- | --- |
| COC(=O)C(F)(F)C(F)(F)OC(F)(C(F)(F)F)C(F)(F)OC(F)=C(F)F (centres undefined) | inactive | – |
| OCC(F)(F)OC(F)(F)C(F)(F)OC(F)(F)C(F)(F)OC(F)(F)F | inactive | – |
| FC(F)(F)C(F)(C(F)(F)F)C(F)(F)C(F)(F)CC1CO1 (centres undefined) | inactive | – |
| OCC(F)(F)OC(F)(F)C(F)(F)OC(F)(F)C(F)(F)OC(F)(F)CO | – | 36.7 µM (active) |
| O=C(O)C(F)(F)C(F)(F)C(=O)O | inactive | – |
| OCC(F)(F)OC(F)(F)C(F)(F)OC(F)(F)CO | inactive | – |
| O=C(O)C(F)(OC(F)(F)C(F)(F)C(F)(F)F)C(F)(F)F (centres undefined) | inactive | – |
| O=C(O)C(F)(F)OC(F)(F)C(F)(F)OC(F)(F)F | inactive | – |
| NC(=O)C(F)(F)C(F)(F)F | inactive | – |
| O=C(O)C(F)(F)OC(F)(F)C(F)(F)OC(F)(F)C(=O)O | inactive | – |
| CC(O)C(F)(F)C(F)(F)F (centres undefined) | inactive | – |
| O=C(O)C=CC(F)(C(F)(F)F)C(F)(F)F | inactive | – |
| O=S(=O)(F)C(F)(F)C(F)(F)C(F)(F)C(F)(F)C(F)(F)C(F)(F)C(F)(F)C(F)(F)F | inactive | – |
| C=CC(=O)OCC(F)(F)C(F)F | – | 54.6 µM (active) |
